Test results published in PMC5540273 (PLoS ONE, 2017).

Experiments:
Settings in all cases: concentration: 1 μM, replicates: in singlicate; n = 1
MEK5 = system: T1, MEK5
T1 construct: gene MAP2K5

MEK6 = system: T2, MEK6
T2 construct: gene MAP2K6

MELK = system: MELK
MERTK = system: MERTK
MET = system: MET
MINK = system: T3, MINK
T3 construct: gene MINK1

MKK7 = system: MKK7
MKNK1 = system: MKNK1
MKNK2 = system: MKNK2
MLCK = system: T4, MLCK
T4 construct: gene MYLK3

MLK1 = system: T5, MLK1
T5 construct: gene MAP3K9

MLK2 = system: MLK2
MLK3 = system: MLK3
MRCKA = system: MRCKA
MRCKB = system: T6, MRCKB
T6 construct: gene CDC42BPB

MST1R = system: MST1R
MST1 = system: T7, MST1
T7 construct: gene STK4

MST2 = system: T8, MST2
T8 construct: gene STK3

MST3 = system: T9, MST3
T9 construct: gene STK24

MST4 = system: MST4
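Further: KINOMEscan kinase panel screen.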

SMILES	%Inh (MEK5) [%]	%Inh (MEK6) [%]	%Inh (MELK) [%]	%Inh (MERTK) [%]	%Inh (MET) [%]	%Inh (MINK) [%]	%Inh (MKK7) [%]	%Inh (MKNK1) [%]	%Inh (MKNK2) [%]	%Inh (MLCK) [%]	%Inh (MLK1) [%]	%Inh (MLK2) [%]	%Inh (MLK3) [%]	%Inh (MRCKA) [%]	%Inh (MRCKB) [%]	%Inh (MST1R) [%]	%Inh (MST1) [%]	%Inh (MST2) [%]	%Inh (MST3) [%]	%Inh (MST4) [%]
O=C(Nc1cccc(-c2nn3ccccc3c2-c2ccnc(Nc3cccc(F)c3)n2)c1)c1c(F)ccc(F)c1Cl [GSK357952]	88	0	0	51	0	0	0	0	29	0	0	31	39	9	1	50	25	0	4	0
Cn1cc(-c2ccc3c(c2)CCN3C(=O)Cc2cccc(F)c2)c2c(N)ncnc21 [GSK2603358]	99.9	0	9	49	61	0	32	2	21	16	20	11	37	5	0	49	95.8	69	15	8
O=C(Nc1cccc(-c2nn3ccccc3c2-c2ccnc(Nc3cccc(C(F)(F)F)c3)n2)c1)c1c(F)cccc1F [GSK292658]	80	0	0	37	0	2	0	0	1	0	0	0	0	4	4	0	11	0	0	3
Nc1n[nH]c2cnc(-c3ccccc3)cc12 [SB-642124]	52	0	28	43	0	53	0	13	8	1	0	0	0	16	3	37	4	8	0	5
CNC(=O)c1ccccc1Nc1nc(Nc2ccc(N3CCOCC3)cc2)ncc1Cl.Cl [GSK1576028]	97.6	79	99.8	100	95	72	0	14	82	96.1	97.6	82	86	6	0	92.9	99.1	97.5	61	85
O=C(Nc1cccc(Oc2ccc3nc(NC(=O)C4CC4)cn3n2)c1)c1ccccc1C(F)(F)F	99.8	14	15	26	7	2	0	0	0	0	6	4	0	24	0	23	10	18	0	0
COc1cc(Nc2nccc(-c3c(-c4cccc(NC(=O)c5c(F)cccc5F)c4)nn4ncccc34)n2)cc(OC)c1OC [GSK327238]	99.9	51	31	90.2	79	44	0	5	5	47	9	39	50	100	98.9	79	96.6	92.1	64	42
CN(c1ccc(NC(=O)Nc2cc(C(F)(F)F)ccc2F)cc1)c1ccnc(Nc2ccc(S(N)(=O)=O)cc2)n1 [GW809893]	98.8	100	12	98.2	88	76	2	50	98.9	28	75	34	66	0	0	99.7	80	2	29	28
Cl.NC(=O)c1cccc(Nc2nccc(Nc3ccc(Oc4c(Cl)cccc4Cl)c(Cl)c3)n2)c1 [GW659009]	97.5	0	0	0	0	90.2	17	0	1	0	0	0	0	0	0	3	75	11	0	0
Cc1ccc(F)c(C(=O)Nc2cccc(-c3nn4ccccc4c3-c3ccnc(Nc4cccc(F)c4)n3)c2)c1F [GSK361061]	95	18	12	75	58	17	10	21	0	5	14	42	31	22	24	34	34	0	2	15
